The values below come from ChEMBL document CHEMBL3433997, “St. Jude Leishmania screening dataset” (2016).

Sequence of Solute carrier family 2, facilitated glucose transporter member 1 (Homo sapiens) (P11166 whole entry): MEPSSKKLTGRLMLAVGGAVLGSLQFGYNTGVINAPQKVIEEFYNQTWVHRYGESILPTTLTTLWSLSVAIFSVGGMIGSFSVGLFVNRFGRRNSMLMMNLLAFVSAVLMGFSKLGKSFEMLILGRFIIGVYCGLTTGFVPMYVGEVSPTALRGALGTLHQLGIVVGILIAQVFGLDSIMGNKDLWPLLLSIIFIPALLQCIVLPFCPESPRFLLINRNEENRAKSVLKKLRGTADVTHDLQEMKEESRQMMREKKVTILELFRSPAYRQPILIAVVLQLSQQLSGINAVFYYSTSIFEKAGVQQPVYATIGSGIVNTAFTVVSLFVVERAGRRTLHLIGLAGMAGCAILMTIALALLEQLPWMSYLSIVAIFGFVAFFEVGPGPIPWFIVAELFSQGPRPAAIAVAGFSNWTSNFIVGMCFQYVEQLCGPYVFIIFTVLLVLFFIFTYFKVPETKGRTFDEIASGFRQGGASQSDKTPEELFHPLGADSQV

The first assay has as its target Solute carrier family 2, facilitated glucose transporter member 1 (Homo sapiens) (UniProt P11166). Put plainly: ST_JUDE_LEISH: Cytotoxicity at 2uM final concentration against transgenic Leishmania Mexicana promastigotes LmGLUT1 that are glucose transport deficient and complemented with the human glucose transporter GLUT1. Activity is measured by DNA content using SYBR green in vitro. The class given is functional.
One may read the inhibition as the relative decrease from the control value, in per cent. With `Cn1nc(-c2cccc(CN[C@@H]3CCc4ccc(O)cc43)c2)c2cnc(NC3CCCC3)nc21`, the inhibition came out at 4.2%.

With `CN(C)CC(O)C(c1ccccc1)c1ccc(Cl)cc1` (stereo not given), the inhibition came out at 5.17%.

Regarding `COc1c(C2CCN(CCCCNC(=O)c3ccc(-c4ccc(C#N)cc4)cc3)CC2)ccc2c1C(C)(C)CCC2(C)C`, the inhibition came to 1.57%.

`COc1ccc2ncc(F)c(CCN3CCC[C@H](CNCc4ccc5c(n4)NC(=O)CS5)C3)c2n1`: the inhibition turned out to be 5.76%.

Regarding `Cc1ccc(OCC2CCN(c3ncc(C(=O)NCCCN4CCCC4=O)cc3Cl)CC2)cc1`, the inhibition was 1.15%.

`CCCN1CCN(c2ccc(NS(=O)(=O)c3ccc(C(=O)Nc4ccc(Cl)cc4)cc3)cc2)CC1`: the inhibition was determined as 0.49%.

In the case of `Cc1ccccc1C1CCN(C2CCC(NC(=O)/C=C/c3cc(C(F)(F)F)ccc3F)CC2)CC1` (stereo not given), the inhibition amounted to 2.67%.

As to `COc1nc2c(CCN3CCC(NCc4ccc5c(c4)NCCO5)CC3)c(Cl)cnc2cc1F`, the inhibition was determined as 14.1%.

In the case of `COc1c(C2=CCN(CCCCNC(=O)c3ccc(-c4ccc(C#N)cc4)cc3)CC2)ccc2c1CCCC2`, the inhibition was determined as 0.4%.

In the case of `Nc1ccc2nc(C=Cc3ccc(Cl)cc3)[nH]c2c1`, the inhibition was found to be 3.56%.

For `Cn1cncc1C(=O)Nc1cccc(-c2cccc(-c3nc4ccccc4[nH]3)c2)c1`, the inhibition came out at 4.71%.

On to `O=C(NC1CCN(Cc2ccc3c(c2)OCCO3)CC1)c1ccc(-c2cccc(Cl)c2)s1`, for which the inhibition is 5.55%.

In the case of `COc1ccc2nccc(NC(=O)N3CCC(NCc4cc5ccccc5[nH]4)CC3)c2n1`, the inhibition was 13.2%.

Regarding `CN1CCC(Oc2ccc(Nc3nccc(NCC(O)c4ccccc4)n3)cc2Cl)CC1` (stereo not given), the inhibition is -2.84%.

Take `COc1ccc(CCN(C)CCCOc2ccc(NC(=O)COc3cccc4sc5ccccc5c(=O)c34)cc2)cc1OC`: the inhibition was -2.54%.

Turning to `O=C(O)C[C@H](NC(=O)CCCNC(=O)c1cccc(-c2ccc(Cl)c(Cl)c2)c1)C(=O)O`, the inhibition was -1.37%.

`COc1ccnc(NCCCNCc2cn(S(=O)(=O)c3ccccc3)c3ccccc23)c1`: the inhibition came out at 2.74%.

For `Cc1ccc(NC(=O)c2ccc3ncccc3c2)cc1OC1CCN(CCC(C)C)CC1`, the inhibition worked out at 3.07%.

In the case of `CCc1ccc(NC(=O)c2ccc(CN3CCCN(CC4CCCCC4)CC3)cc2)cc1`, the inhibition was 7.57%.

As for `O=C(Nc1cccc(-c2ccc(-c3nc4cc(C(F)(F)F)ccc4[nH]3)cc2)c1)c1ccncc1`, the inhibition came out at 6.22%.

In the case of `CCNc1cc(C(=O)N[C@@H](Cc2ccccc2)[C@H](O)CNC2(C)CCCCC2)cc(N2CCCCS2(=O)=O)c1`, the inhibition is 1.96%.

On to `O=C(/C=C/c1ccc(Cl)c(Cl)c1)NCCCCCCN1CCN(C(=O)Nc2ccc(C(F)(F)F)cc2)CC1`, for which the inhibition was 2.86%.

Take `CS(=O)(=O)Cc1ccc(Nc2ncc(Cl)c(Nc3cccnc3C(N)=O)n2)cc1`: the inhibition was determined as 28.2%.

Turning to `O=C(Nc1ccc(Cl)c(C(F)(F)F)c1)c1ccc(C(=O)Nc2ccc(Cl)c(C(F)(F)F)c2)cc1`, the inhibition is -2.43%.

For the compound `COc1cc2nc(Nc3ccc(N4CCOCC4)cc3)nc(N)c2cc1OC`, the inhibition amounted to 0.99%.

As for `O=C(c1cc(C(=O)NC2CCCCC2)c(=O)n(C2CCCCC2)c1)c1cc(F)ccc1O`, the inhibition turned out to be 2.83%.

Regarding `O=C(Nc1cccc(CN2CCCN(CCc3ccccc3)CC2)c1)c1cc2ccccc2s1`, the inhibition was -1.04%.

`O=C(OCc1ccccc1)N1CCc2c([nH]c3ccccc23)C1CCC(F)(F)F` (stereo not given): the inhibition was found to be 3.72%.

`Oc1ccc(CCNc2nc(NCCCOc3cccc(CN4CCCCC4)c3Cl)nc(N3CCNCC3)n2)cc1`: the inhibition is 3.62%.

For the compound `CN1CCN(CCCNCc2ccc(Nc3nccc(Nc4ccc(Oc5ccccc5)cc4)n3)cc2)CC1`, the inhibition was 0.09%.

For the compound `Fc1cccc(COc2ccc(Nc3ncnc4sc(C#Cc5ncc[nH]5)cc34)cc2Cl)c1`, the inhibition amounted to 0.39%.

Turning to `COc1cccc(CN2CCC(C(=O)Nc3ccc(-c4nc5ccccc5[nH]4)cc3)CC2)c1`, the inhibition stood at 23.8%.

As to `c1ccc(Oc2ccc(Nc3nc(NCCc4c[nH]cn4)nc(NC4CCCC4)n3)cc2)cc1`, the inhibition is 5.3%.

As to `Cc1cccc2nc(-c3cccc(-c4ccc(NC(=O)Cc5ccon5)cc4)c3)[nH]c12`, the inhibition came to 14.2%.

On to `C=CCOc1ccc(Cc2cnc(N)nc2N)cc1CCC`, for which the inhibition was found to be 3.94%.

Take `CCOc1ccc(C2CCN(CCCCNC(=O)c3ccc(NC(=O)c4ccc(Cl)cc4)cc3)CC2)c(CC)c1`: the inhibition came to 0.2%.

As to `CCCCCn1c(Sc2ccc(C#N)c([N+](=O)[O-])c2)nnc1-c1cc(OC)cc(OC)c1`, the inhibition turned out to be 13%.

Regarding `COc1ccc2ncc(F)c(CCN3CCC4(CC3)COC(c3cc5c(cn3)OCCO5)=N4)c2n1`, the inhibition was found to be 10.3%.

As to `O=C(O)c1ccc(OCOCOc2ccc(C(=O)O)c(O)c2)cc1O`, the inhibition came to 5.67%.

On to `COc1ccc(Nc2nccc(NCCNC(=O)Nc3cc(C)ccc3C)n2)cc1`, for which the inhibition worked out at 11.1%.

A further assay has as its target Hexose transporter 1 (Plasmodium falciparum) (UniProt O97467). The assay can be described thus: ST_JUDE_LEISH: Cytotoxicity at 2uM final concentration against transgenic Leishmania Mexicana promastigotes LmPfHT that are glucose transport deficient and complemented with the Plasmodium falciparum hexose transporter. Activity is measured by DNA content using SYBR green in vitro. Type of assay: functional.
`Cn1nc(-c2cccc(CN[C@@H]3CCc4ccc(O)cc43)c2)c2cnc(NC3CCCC3)nc21`: the inhibition came out at 3.87%.

Consider `CN(C)CC(O)C(c1ccccc1)c1ccc(Cl)cc1` (stereo not given), for which the inhibition is 1.04%.

On to `COc1c(C2CCN(CCCCNC(=O)c3ccc(-c4ccc(C#N)cc4)cc3)CC2)ccc2c1C(C)(C)CCC2(C)C`, for which the inhibition stood at 2.62%.

In the case of `COc1ccc2ncc(F)c(CCN3CCC[C@H](CNCc4ccc5c(n4)NC(=O)CS5)C3)c2n1`, the inhibition was 5.3%.

As for `Cc1ccc(OCC2CCN(c3ncc(C(=O)NCCCN4CCCC4=O)cc3Cl)CC2)cc1`, the inhibition was -1.22%.

For the compound `CCCN1CCN(c2ccc(NS(=O)(=O)c3ccc(C(=O)Nc4ccc(Cl)cc4)cc3)cc2)CC1`, the inhibition came to 0.84%.

In the case of `Cc1ccccc1C1CCN(C2CCC(NC(=O)/C=C/c3cc(C(F)(F)F)ccc3F)CC2)CC1` (stereo not given), the inhibition was 2.98%.

As for `COc1nc2c(CCN3CCC(NCc4ccc5c(c4)NCCO5)CC3)c(Cl)cnc2cc1F`, the inhibition was determined as 9.24%.

As to `COc1c(C2=CCN(CCCCNC(=O)c3ccc(-c4ccc(C#N)cc4)cc3)CC2)ccc2c1CCCC2`, the inhibition was -0.52%.

Consider `Nc1ccc2nc(C=Cc3ccc(Cl)cc3)[nH]c2c1`, for which the inhibition worked out at 3.93%.

For `Cn1cncc1C(=O)Nc1cccc(-c2cccc(-c3nc4ccccc4[nH]3)c2)c1`, the inhibition is 4.74%.

With `O=C(NC1CCN(Cc2ccc3c(c2)OCCO3)CC1)c1ccc(-c2cccc(Cl)c2)s1`, the inhibition was determined as 5.55%.

Turning to `COc1ccc2nccc(NC(=O)N3CCC(NCc4cc5ccccc5[nH]4)CC3)c2n1`, the inhibition was 16.9%.

As to `CN1CCC(Oc2ccc(Nc3nccc(NCC(O)c4ccccc4)n3)cc2Cl)CC1` (stereo not given), the inhibition was -3.54%.

With `COc1ccc(CCN(C)CCCOc2ccc(NC(=O)COc3cccc4sc5ccccc5c(=O)c34)cc2)cc1OC`, the inhibition was -2.87%.

Turning to `O=C(O)C[C@H](NC(=O)CCCNC(=O)c1cccc(-c2ccc(Cl)c(Cl)c2)c1)C(=O)O`, the inhibition amounted to 0.62%.

`COc1ccnc(NCCCNCc2cn(S(=O)(=O)c3ccccc3)c3ccccc23)c1`: the inhibition was determined as 3.67%.

Regarding `Cc1ccc(NC(=O)c2ccc3ncccc3c2)cc1OC1CCN(CCC(C)C)CC1`, the inhibition is 2.35%.

As to `CCc1ccc(NC(=O)c2ccc(CN3CCCN(CC4CCCCC4)CC3)cc2)cc1`, the inhibition is 10.3%.

Consider `O=C(Nc1cccc(-c2ccc(-c3nc4cc(C(F)(F)F)ccc4[nH]3)cc2)c1)c1ccncc1`, for which the inhibition was found to be 0.73%.

On to `CCNc1cc(C(=O)N[C@@H](Cc2ccccc2)[C@H](O)CNC2(C)CCCCC2)cc(N2CCCCS2(=O)=O)c1`, for which the inhibition is -0.16%.

Take `O=C(/C=C/c1ccc(Cl)c(Cl)c1)NCCCCCCN1CCN(C(=O)Nc2ccc(C(F)(F)F)cc2)CC1`: the inhibition was determined as 3.11%.

For the compound `CS(=O)(=O)Cc1ccc(Nc2ncc(Cl)c(Nc3cccnc3C(N)=O)n2)cc1`, the inhibition stood at 32.1%.

`O=C(Nc1ccc(Cl)c(C(F)(F)F)c1)c1ccc(C(=O)Nc2ccc(Cl)c(C(F)(F)F)c2)cc1`: the inhibition worked out at 1.08%.

As to `COc1cc2nc(Nc3ccc(N4CCOCC4)cc3)nc(N)c2cc1OC`, the inhibition amounted to 2.3%.

With `O=C(c1cc(C(=O)NC2CCCCC2)c(=O)n(C2CCCCC2)c1)c1cc(F)ccc1O`, the inhibition was found to be 1.22%.

In the case of `O=C(Nc1cccc(CN2CCCN(CCc3ccccc3)CC2)c1)c1cc2ccccc2s1`, the inhibition was -1.82%.

In the case of `O=C(OCc1ccccc1)N1CCc2c([nH]c3ccccc23)C1CCC(F)(F)F` (stereo not given), the inhibition is 2.6%.

On to `Oc1ccc(CCNc2nc(NCCCOc3cccc(CN4CCCCC4)c3Cl)nc(N3CCNCC3)n2)cc1`, for which the inhibition was found to be 1.93%.

On to `CN1CCN(CCCNCc2ccc(Nc3nccc(Nc4ccc(Oc5ccccc5)cc4)n3)cc2)CC1`, for which the inhibition is 1.17%.

For the compound `Fc1cccc(COc2ccc(Nc3ncnc4sc(C#Cc5ncc[nH]5)cc34)cc2Cl)c1`, the inhibition is -0.11%.

For `COc1cccc(CN2CCC(C(=O)Nc3ccc(-c4nc5ccccc5[nH]4)cc3)CC2)c1`, the inhibition turned out to be 32.9%.

Consider `c1ccc(Oc2ccc(Nc3nc(NCCc4c[nH]cn4)nc(NC4CCCC4)n3)cc2)cc1`, for which the inhibition turned out to be 5.86%.

For the compound `Cc1cccc2nc(-c3cccc(-c4ccc(NC(=O)Cc5ccon5)cc4)c3)[nH]c12`, the inhibition came to 12.3%.

As to `C=CCOc1ccc(Cc2cnc(N)nc2N)cc1CCC`, the inhibition is 4.62%.

On to `CCOc1ccc(C2CCN(CCCCNC(=O)c3ccc(NC(=O)c4ccc(Cl)cc4)cc3)CC2)c(CC)c1`, for which the inhibition was -0.09%.

Take `CCCCCn1c(Sc2ccc(C#N)c([N+](=O)[O-])c2)nnc1-c1cc(OC)cc(OC)c1`: the inhibition was 10.4%.

Turning to `COc1ccc2ncc(F)c(CCN3CCC4(CC3)COC(c3cc5c(cn3)OCCO5)=N4)c2n1`, the inhibition was 7.42%.

As to `O=C(O)c1ccc(OCOCOc2ccc(C(=O)O)c(O)c2)cc1O`, the inhibition worked out at 5.54%.

For the compound `COc1ccc(Nc2nccc(NCCNC(=O)Nc3cc(C)ccc3C)n2)cc1`, the inhibition came to 9.29%.
